Bioassay records: PubChem BioAssay, National Center for Advancing Translational Sciences (NCATS)
RORgamma inh = blocks mouse ROR gamma transcriptional activity; P51450; AID 2551; Potency, µM (highest dose often 53.6 µM), for inactives: top-dose activity change, negative = inhibition, usual class: inhibitors; Drosophila S2 Gal4-RORgamma UAS-luciferase reporter, 20 h; 310,000 compounds, 5.4% hits; note: % is set by controls: 0 for no effect and ±100 for the full control effect; nearly all actives have a fitted effect of over 60% in size
Target sequence (P51450 whole entry, looked up, the tested form may be a part): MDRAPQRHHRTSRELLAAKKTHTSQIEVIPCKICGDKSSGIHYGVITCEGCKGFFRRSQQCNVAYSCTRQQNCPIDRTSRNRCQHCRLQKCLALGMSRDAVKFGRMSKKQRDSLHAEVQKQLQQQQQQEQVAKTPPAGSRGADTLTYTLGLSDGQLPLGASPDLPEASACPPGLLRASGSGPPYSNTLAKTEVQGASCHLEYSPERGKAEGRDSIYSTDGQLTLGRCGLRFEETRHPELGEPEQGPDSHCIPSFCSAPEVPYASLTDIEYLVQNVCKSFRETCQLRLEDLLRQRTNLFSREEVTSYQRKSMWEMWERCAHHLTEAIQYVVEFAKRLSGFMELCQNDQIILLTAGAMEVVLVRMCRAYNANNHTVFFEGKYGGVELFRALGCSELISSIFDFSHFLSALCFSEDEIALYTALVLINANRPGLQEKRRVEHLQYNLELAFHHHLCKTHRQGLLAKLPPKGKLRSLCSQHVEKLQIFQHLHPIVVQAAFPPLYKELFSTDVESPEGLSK
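Compounds are pin-transferred onto Drosophila Schneider cells expressing a copper-inducible Gal4–ROR gamma transactivation domain fusion. After 1 hr, copper sulfate is added to 700 uM final; luciferase is read 20 hr later.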
VP16 counter = counter-screen for ROR gamma inhibitors: Gal4-VP16 reporter | Drosophila S2 Gal4-VP16 UAS-luciferase, luminescence, 20 h | Potency, µM (highest dose often 53.6 µM), for the others: at the top dose activity, negative = inhibition, usual class: inhibitors | 310,000 compounds, 3.5% hits | AID 2546;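 note: Gal4-VP16 expression switched on by copper sulfate through the metallothionein promoter; % is set by controls: 0 for no effect and ±100 for the full control effect; nearly all actives have a fitted effect of over 50% in size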
MCF10A rerep = inducers of DNA re-replication in MCF 10A breast cells. Potency, µM (series often up to 46.1 µM), inactives show at the top dose activity, positive = re-replication, most hits filed as activators. MCF 10A DNA re-replication, Hoechst nuclear intensity, 48 h. 350,000 compounds, 2.9% hits. AID 624296; note: % of control where 0% means no effect; nearly all actives have a fitted effect of over 50% in size
SW480 rereplic = DNA re-replication induction in SW480 cells | SW480 DNA re-replication, Hoechst DNA content imaging, 48 h | Potency, µM (doses to about 46.1 µM), inactives show at the highest dose re-replication activation, usual class: activators | 340,000 compounds, 1.8% hits; note: % of control where 0% means no effect; nearly all actives have a fitted effect of over 55% in size
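Cells (250 per well) received 23 nL compound or DMSO by pin tool and were kept 48 hr at 37 C, 5% CO2. Nuclei were then stained with Hoechst for 40 min and scanned for DNA content.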
ELG1 repair inh = blocks ELG1-dependent DNA repair in HEK293T cells; HEK293T ELG1-luciferase reporter, luminescence, 16 h; DNA damage induced by 5-fluorouridine; Potency, µM (titrated, usually from 46.1 µM), for the others: at the highest dose activity change, negative = inhibition, actives largely listed as inhibitors; 330,000 compounds, 2.3% hits; AID 504467; note: % is set by controls: 0 for no effect and ±100 for the full control effect; nearly all actives have a fitted effect of over 55% in size
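In this reporter screen, reduction of luminescence relative to DMSO vehicle indicated activity. Compounds and 5-fluorouridine were added together to 2,000 cells per well, incubated for 16 hr at 37 °C, then developed with ONE-Glo.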
Active calls of the source: *; ? = inconclusive; · = not tested or not shown; [ ] = another dose, or the depositor's remark. Compounds with a hit are over-represented: about 10% of the library has one in this group of screens. Calls come from the whole dose curve; as a rule, active = well fitted curve in the direction sought with a large enough effect; inconclusive = small, poorly fitted or top-dose-only effect, or another doubt; inactive = no such curve, though single readings can be large; an effect the other way counts as inactive or inconclusive. Potency is the fitted concentration of half-maximal effect.

SMILES | RORgamma inh | VP16 counter | MCF10A rerep | SW480 rereplic | ELG1 repair inh
COc1ccc(C(=O)NCCCCc2ccccc2)cc1 | · | · | -20.5% | 0.9% | ·
Cc1ccc(/C=C/c2onc(C)c2S(=O)(=O)N2CCC(C(=O)N3CCCCC3)CC2)cc1 | 3.1% | -6.3% | 26.6% | -17.1% | ?
O=C(N/N=C\C=C\c1ccc([N+](=O)[O-])o1)c1cccs1 | 7.94µM* | 11.2µM* | 8.2µM* | 11.6µM* | -2.1%
Cc1ccccc1OCC(=O)NCC(=O)OCc1ccc(Br)cc1 | 1.3% | 4.7% | 0.4% | 0.2% | 16.9%
CCN(CC)S(=O)(=O)c1ccc(O)c(NC(=O)c2cc(-c3cc(OC)c(OC)c(OC)c3)nc3ccccc23)c1 | ? | -12.3% | 18.4µM* | ? | 16.4µM*
COC(=O)c1ccsc1NC(=O)CN1CCN(Cc2ccc3c(c2)OCO3)CC1 | -12.4% | -4.6% | 24.1% | 0.1% | 5.17µM*
COc1ccc(C(C(=O)NCC2CCCO2)N(Cc2ccco2)C(=O)c2snc(C(N)=O)c2N)cc1OC (centres undefined) | 5.6% | -0.2% | -0.9% | 2.7% | -28.3%
Oc1ccc(-c2nc(-c3ccc(O)c(O)c3)cs2)cc1 | 7.7% | -2.1% | ? | 1.46µM* | ?
CC1CCCN(CCC(=O)c2ccc(Br)cc2)C1 (centres undefined) | ? | 20µM* | ? | ? | 17.4%
CCOc1ccccc1N1CCN(C(=O)c2cc3c(C)cc(C)cc3[nH]2)CC1 | 0.1% | -9.7% | ? | 20.6µM* | -2.1%
COc1ccc(NC(=O)c2cnc(SC)n2-c2ccc(F)cc2)c(OC)c1 | 3.8% | 2.3% | 5.4% | -6.8% | ?
COCC(=O)N1CCC2(CC1)CN(c1ccccc1)C2 | 8.1% | 0.1% | · | · | ·
Cc1ccc(-n2c(-c3ccc(Cl)cc3)c[n+]3c2CCC3)cc1 | 4.2% | -9.2% | 1.2% | 0.5% | 2.91µM*
O=C1/C(=C\c2cc([N+](=O)[O-])ccc2O)SC(=S)N1Cc1ccc(Cl)cc1 | -69.5% | ? | ? | -8.3% | 18.3µM*
O=C(Nc1ccccc1)c1cn2ccccc2n1 | ? | 2.82µM* | 5.3% | 4.6% | ?
CC(C)CSC1=NSC2=NC(=O)/C(=C\c3ccccc3)C(=N)N12 | -0.7% | 17.9% | 14.6µM* | 24.8% | ?
CC1(c2nnc(-c3cccc(Cl)c3)o2)CC(c2ccccc2F)=NO1 (centres undefined) | · | · | -6.8% | -25.5% | ·
COc1ccc(C=CC(=O)C=CC=Cc2ccccc2)cc1 | · | · | ? | 20.6µM* | ·
COc1ccc(NC(=S)NC(=O)/C=C/c2ccc(F)cc2)cc1 | ? | -13.5% | 4.3% | -0.8% | -1.9%
Clc1ccc(C#Cc2cccnc2)cc1 | · | · | -1.8% | -0.1% | ?
S=C1NCN(Cc2ccccc2)CN1C1CCCCC1 | 0.794µM* | 3.98µM* | -7.2% | 2.7% | -7.3%
CN(CC(=O)Nc1ccccc1Cl)C(=O)COC(=O)c1nc(Cl)c(Cl)c(Cl)c1Cl | -29.0% | ? | 5.8µM* | ? | ?
COc1ccc(C(=O)N2CCN(c3ccc(NC(=O)Cc4ccccc4)cc3)CC2)cc1 | 27.9% | 2.2% | ? | -0.1% | 9.2µM*
CC(C)(C)c1ccc(S(=O)(=O)N2CCN(CC(=O)N3CC(=O)Nc4ccccc43)CC2)cc1 | · | · | 2.0% | -2.0% | -1.9%
CCOC(=O)NC(=S)Nc1cccc(NC(=S)NC(=O)OCC)c1 | 7.08µM* | ? | -1.6% | -8.4% | 0.4%
SMILES | RORgamma inh | VP16 counter | MCF10A rerep | SW480 rereplic | ELG1 repair inh
COc1ccc(CCN(Cc2ccccn2)C(=S)Nc2cccc(SC)c2)cc1OC | 10µM* | -1.6%[10 µM] | 16.6% | -0.2% | ?
CCc1ccc2nc(N3C(=O)c4oc5ccccc5c(=O)c4C3c3ccc(OC)c(OC)c3)sc2c1 (centres undefined) | 9.7% | -10.7% | · | · | 1.3%
CC(CCc1ccccc1)NC(=O)CCNS(=O)(=O)c1ccccc1 (centres undefined) | · | · | 0.9% | -95.2% | -1.4%
Cc1cc2nc3n(c2cc1C)CCCN3 | 1.58µM* | -10.0% | 16.5% | -0.3% | -7.4%
Cc1nn(C)c(C(=O)N/N=C/c2ccc(-c3ccccc3)cc2)c1Cl | 8.91µM* | 11.2µM* | ? | 4.7% | -0.9%
CC(C)c1cc(C(=O)Nc2sc3c(c2C#N)CCC3)no1 | -44.3% | 11.9% | 14.6µM* | ? | 14.6%
CCn1c2ccccc2c2cc(NC(=O)CC(C)=O)ccc21 | 9.8% | -1.9% | ? | -40.4% | -1.8%
Cc1cccc(NC(=S)NC(=O)c2oc3ccccc3c2C)n1 | 8.91µM* | 16.7% | 18.4% | -9.6% | ?
Cn1nc(C(=O)Nc2ccccc2N2CCCC2)c2ccccc2c1=O | ? | -6.7% | ? | 0.0% | ?
O=C(CNC(=S)NC(=O)c1cccs1)c1ccccc1 | 8.91µM* | ? | 6.5% | ? | ?
Cc1ccc(CN2C(=O)S/C(=C\c3ccccc3OCC(=O)O)C2=O)cc1 | 1.6% | 9.2% | 2.6% | -15.0% | 4.8%
CCOc1ccc(CCNC(=O)c2nnc(CS(=O)(=O)c3ccccc3)o2)cc1OCC | 16.9% | 0.0% | 22.3% | 19.3% | -17.4%
CCN1C(=O)/C(=C2\SC(=S)N(c3c(C)n(C)n(-c4ccccc4)c3=O)C2=O)c2ccccc21 | -35.0% | -10.1%[0.365 µM] | -5.4% | -5.0% | 13.3%
Cn1cc(S(=O)(=O)N2CCOCC2)cc1C(=O)Nc1cccc(Cl)c1 | 42.9% | -11.9% | -4.5% | -1.6% | -0.5%
Cc1ccc(C)c(N2CCN(C(=S)NC3CCCCC3)CC2)c1 | -37.8% | -0.1% | 8.9% | 0.3% | 23.9%
O=C(COc1ccccc1)Nc1nc2cc3c(cc2s1)OCO3 | · | · | ? | 5.9% | ·
O=C(NCc1ccccn1)c1cc(Cl)ccc1OCc1ccccc1 | 29.8% | -0.1% | -0.9% | -2.5% | 16.4µM*
Cc1cc(C(F)F)n2nc(C(=O)Nc3sc4c(c3C(N)=O)CCC4)nc2n1 | -2.3% | -1.2% | -2.3% | 1.0% | ?
Cc1nc(N2CCN(Cc3ccc4c(c3)OCO4)CC2)c2oc3ccccc3c2n1 | · | · | 11.6µM* | ? | ·
Cc1cccc(-n2ncc3c(N(C)C4CCCCC4)ncnc32)c1 | ? | 0.891µM* | ? | -1.1% | ?
CCOc1ccc(C(Nc2ccc(C)cc2)P2(=O)OCCC(C)O2)cc1 (centres undefined) | ? | -9.0% | 0.4% | -0.8% | 11.6%
Nc1ccc(O)cc1C(=O)OCC(=O)c1ccc(C2CCCCC2)cc1 | 7.08µM* | ? | 23.1µM* | 9.2µM* | ?
CCC(Sc1nc2ncccc2[nH]1)C(=O)NCCc1ccccc1 (centres undefined) | -9.7% | -3.2% | -4.4% | 3.0% | 8.9%
O=C(/C=C/c1ccc(OC(F)F)cc1)Nc1cccc(S(=O)(=O)N2CCOCC2)c1 | ? | ? | ? | -2.8% | 23.1µM*
